SMILES strings stand for the structures. ± gives the standard deviation of the averaged measurements.

Assay [1] has as its system MDA-MB-231. The assay is described as follows: cell viability relative to vehicle unstimulated control (fraction); higher = more viable cells. Particulars: pre-treatment time: 18 h then 24 h IFNg/TNF.
The test system of assay [2] is MDA-MB-231. The assay is described as follows: kynurenine production, fold change vs DMSO IFNg/TNF control; higher = more kynurenine produced (less inhibition). Particulars: pre-treatment time: 18 h then 24 h IFNg/TNF. The gist of the method: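 MDA-MB-231 cells (7 × 10^4/well, 96-well plates, seeded 24 h earlier) were pre-treated 18 h with each natural product in 0.1% DMSO, then stimulated 24 h with IFNγ (1 U/ml) and TNF (6.25 ng/ml) at 37°C. Supernatant kynurenine was read at 492 nm after trichloroacetic acid and p-dimethylaminobenzaldehyde treatment, against 0–100 μM standards. Kynurenine production is the fold change over cytokine-stimulated vehicle wells on the same plate, averaged over duplicate plates in the first screening round.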
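For cell viability relative to vehicle unstimulated control in this document: viability of the cells left after supernatant collection, read with Deep Blue dye added for 4 h, as absorbance at 570 nm minus 600 nm.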

Regarding `C[C@@]12C[C@@]3(O)O[C@@H](O1)[C@]1(COC(=O)c4ccc(O)cc4)[C@@H]3C[C@]12O[C@@H]1O[C@H](CO)[C@@H](O)[C@H](O)[C@H]1O` [Oxypaeoniflorin] (compound dose: 10 uM), the cell viability in assay [1] came out at 1.05 ± 0.069. For the same molecule, the kynurenine production in assay [2] turned out to be 0.916 ± 0.082.

On to `CC1(C)CC[C@]2(C(=O)O)CC[C@]3(C)C(=CC[C@@H]4[C@@]5(C)CC[C@H](O[C@@H]6O[C@H](C(=O)O)[C@@H](O)[C@H](O)[C@H]6O)C(C)(C)[C@@H]5CC[C@]43C)[C@@H]2C1` [Calenduloside E] (compound dose: 10 uM), for which the cell viability in assay [1] was found to be 1.07 ± 0.054. Also, the kynurenine production in assay [2] came out at 0.962 ± 0.087.

Regarding `CC(=O)O[C@@H]1C[C@@]23C[C@@]24CC[C@H](O[C@@H]2OC[C@@H](O)[C@H](O)[C@H]2O)C(C)(C)[C@@H]4CC[C@H]3[C@]2(C)C[C@@H]3O[C@]4(C[C@@H](C)[C@@H]3[C@@]12C)OC[C@@]1(C)O[C@@H]41` [26-Deoxyactein] (compound dose: 10 uM), the cell viability in assay [1] came to 0.9809 ± 0.0077. The kynurenine production in assay [2] amounted to 0.911 ± 0.22.

Turning to `CC1(C)C(O[C@@H]2OC[C@@H](O)[C@H](O)[C@H]2O)CC[C@]23CC24CC[C@]2(C)[C@@H]([C@@]5(C)CC[C@@H](C(C)(C)O)O5)[C@H](O)C[C@@]2(C)C4C[C@@H](O[C@@H]2O[C@H](CO)[C@@H](O)[C@H](O)[C@H]2O)C13` (stereo not given in full) [Astragaloside IV] (compound dose: 10 uM), the cell viability in assay [1] amounted to 1.05 ± 0.022. In addition, in assay [2], the kynurenine production was determined as 0.878 ± 0.068.

Consider `C=C1C(=O)O[C@H]2C[C@H](C)C(/C=C/C(C)=O)=CC[C@H]12` [Xanthatin] (compound dose: 10 uM), for which the cell viability in assay [1] stood at 0.66 ± 0.18. Further, the kynurenine production in assay [2] was 0.13 ± 0.042.

For the molecule `C[C@@H]1CC[C@]2(C)CC[C@]3(C)C(=CC(=O)C4[C@@]5(C)CC[C@@H](O)[C@](C)(C(=O)O)C5CC[C@]43C)C2[C@H]1C` (stereo partly drawn) [11-Keto-beta-boswellic acid] (compound dose: 10 uM), the cell viability in assay [1] was found to be 0.949 ± 0.013. Further, in assay [2], the kynurenine production was 0.94 ± 0.12.

For the molecule `C[C@@H]1CC[C@]2(C(=O)O[C@@H]3O[C@H](CO)[C@@H](O)[C@H](O)[C@H]3O)CC[C@]3(C)C(=CC[C@@H]4[C@@]5(C)CC[C@H](O[C@@H]6OC[C@H](O)[C@H](O)[C@H]6O)C(C)(C)[C@@H]5CC[C@]43C)[C@@H]2[C@]1(C)O` [Ziyuglycoside I] (compound dose: 10 uM), the cell viability in assay [1] amounted to 0.947 ± 0.068. The kynurenine production in assay [2] amounted to 0.804 ± 0.19.

For `C=C(C)[C@H]1C=C[C@@](C)(O)CC1` [cis-Isolimonenol] (compound dose: 10 uM), the cell viability in assay [1] was 0.972 ± 0.02. For the same molecule, in assay [2], the kynurenine production stood at 0.813 ± 0.11.

Regarding `CC(=O)OC(CC12C3C(C(C)C)CCC1(C)C1CCC4(CCCC42)N3C1)C(=O)C1(C)COC2(C)CCC1O2` (stereo not given) [Daphniphylline] (compound dose: 10 uM), in assay [1], the cell viability stood at 1.01 ± 0.027. Moreover, the kynurenine production in assay [2] was determined as 0.75 ± 0.079.

For the molecule `C=C(C)[C@@H]1CC[C@]2(CO)CC[C@]3(C)[C@H](CC[C@@H]4[C@@]5(C)CC[C@H](O)C(C)(C)[C@@H]5CC[C@]43C)[C@@H]12` [Betulin] (compound dose: 2 uM), in assay [1], the cell viability was determined as 0.842 ± 0.04. Further, the kynurenine production in assay [2] is 0.826 ± 0.13.

For the molecule `CN1CCC[C@@H]1CC(=O)C[C@@H]1CCCN1C` [Cuscohygrine] (compound dose: 10 uM), the cell viability in assay [1] amounted to 0.977 ± 0.14. Also, the kynurenine production in assay [2] amounted to 0.962 ± 0.027.

Take `C=C1CCC[C@]2(C)C[C@@H]3OC(=O)C(C)=C3C[C@@H]12` [Atractylenolide II] (compound dose: 10 uM): the cell viability in assay [1] came out at 1.03 ± 0.018. In assay [2], the kynurenine production was 1.06 ± 0.041.

Take `COc1ccc2c(c1O)-c1c(O)c(OC)cc3c1[C@H](C2)[N+](C)(C)CC3` [Magnoflorine] (compound dose: 10 uM): in assay [1], the cell viability was found to be 0.966 ± 0.05. The kynurenine production in assay [2] turned out to be 0.937 ± 0.057.

Regarding `O=C1C[C@@H](O[C@@H]2O[C@H](CO)[C@@H](O)[C@H](O)[C@H]2O)CO1` [Kinsenoside] (compound dose: 10 uM), in assay [1], the cell viability came out at 0.971 ± 0.18. Further, in assay [2], the kynurenine production amounted to 1.01 ± 0.34.

In the case of `C/C=C(/C)C(=O)O[C@H]1[C@H](OC(C)=O)[C@@]2(CO)C(CC1(C)C)C1=CCC3[C@@]4(C)CCC(O[C@@H]5O[C@H](C(=O)O)[C@@H](O[C@@H]6O[C@H](CO)[C@@H](O)[C@H](O)[C@H]6O)[C@H](O)[C@H]5O[C@@H]5O[C@H](CO)[C@@H](O)[C@H](O)[C@H]5O)[C@](C)(CO)C4CC[C@@]3(C)[C@]1(C)C[C@H]2O.C/C=C(\C)C(=O)O[C@H]1[C@H](OC(C)=O)[C@@]2(CO)C(CC1(C)C)C1=CCC3[C@@]4(C)CCC(O[C@@H]5O[C@H](C(=O)O)[C@@H](O[C@@H]6O[C@H](CO)[C@@H](O)[C@H](O)[C@H]6O)[C@H](O)[C@H]5O[C@@H]5O[C@H](CO)[C@@H](O)[C@H](O)[C@H]5O)[C@](C)(CO)C4CC[C@@]3(C)[C@]1(C)C[C@H]2O` (stereo not given in full) [Escin] (compound dose: 10 uM), the cell viability in assay [1] was found to be 0.911 ± 0.11. For the same molecule, the kynurenine production in assay [2] was 1.14 ± 0.1.

(Values after the supplement of paper PMC13094657.)
